# Bioassay records: PubChem, National Center for Advancing Translational Sciences (NCATS)
# Hits are enriched below; roughly 0.71% of the tested compounds scored in any of these assays.
# GALK inh – inhibitors of human galactokinase; P51570; Purified GALK, Kinase-Glo residual ATP luminescence; Potency, µM (doses to about 57.5 µM), for the others: at the highest dose activity change, negative = inhibition, hits mostly inhibitors; 270,000 compounds, 0.007% hits; AID 1868; further: potency means the concentration at half of the fitted maximal effect
#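 GALK at 5 nM final was combined with compound, 35 uM ATP and 100 uM galactose in HEPES pH8.0 with MgCl2 and DTT. The reaction ran one hour at room temperature before luminescent ATP detection.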
# Coupling enz – coupling enzyme interference in Giardia aldolase counter-screen; activity change, negative = inhibition, % at 58.2 µM, hits read low; coupling enzyme system counterscreen, AmpLite Red fluorescence; 290,000 compounds, 0.67% hits; in the data active means activity change below about -30%
#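 Fluorescence at 525 nm excitation and 598 nm emission measured inhibition of the coupled detection system without aldolase. Compounds (at 57.5 uM final) were preincubated 10 min at room temperature with coupling enzyme reagent before a 20 min substrate/AmpLite Red step.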
# USP1 inh – inhibitors of human USP1/UAF1 deubiquitinase. O94782. recombinant USP1/UAF1, Ub-Rhodamine cleavage fluorescence. Potency, µM (doses to about 57.1 µM), for the others: at the top dose activity change, negative = inhibition, most hits filed as inhibitors. 390,000 compounds, 0.23% hits; further: potency means the concentration at half of the fitted maximal effect; nearly all actives have a fitted effect of over 60% in size
# Target sequence (O94782 whole entry, looked up): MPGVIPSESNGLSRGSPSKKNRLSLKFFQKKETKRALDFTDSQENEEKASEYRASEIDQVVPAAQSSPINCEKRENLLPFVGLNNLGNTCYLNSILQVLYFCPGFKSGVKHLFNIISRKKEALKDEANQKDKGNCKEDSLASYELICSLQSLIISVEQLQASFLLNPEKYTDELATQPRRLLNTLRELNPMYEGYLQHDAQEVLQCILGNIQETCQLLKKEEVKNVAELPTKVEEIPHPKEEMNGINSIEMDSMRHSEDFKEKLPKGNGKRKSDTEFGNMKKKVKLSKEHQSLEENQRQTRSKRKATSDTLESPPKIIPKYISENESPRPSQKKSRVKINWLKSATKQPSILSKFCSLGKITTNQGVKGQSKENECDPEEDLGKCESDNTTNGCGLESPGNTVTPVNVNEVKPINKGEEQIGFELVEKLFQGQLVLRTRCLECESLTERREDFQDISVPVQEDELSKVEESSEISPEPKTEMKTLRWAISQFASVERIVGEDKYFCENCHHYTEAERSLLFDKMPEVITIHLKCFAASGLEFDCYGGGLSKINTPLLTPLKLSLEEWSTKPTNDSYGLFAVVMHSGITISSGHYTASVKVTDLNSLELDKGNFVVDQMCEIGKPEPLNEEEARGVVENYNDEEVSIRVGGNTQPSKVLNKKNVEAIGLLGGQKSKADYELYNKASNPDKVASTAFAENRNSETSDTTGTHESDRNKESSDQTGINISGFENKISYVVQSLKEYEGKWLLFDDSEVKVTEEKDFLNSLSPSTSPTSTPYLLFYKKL
#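 1 nM enzyme complex + cpd, 15 min RT; start with Ub-Rho 150nM final; kinetic fluorescence ex 480/em 540, 6 reads q60 s. Buffer 50mM HEPES pH 7.8, 0.5mM EDTA, 0.1 mg/ml BSA, 1mM TCEP, 0.01% Tween-20.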
# USP2a block – USP2a (human) protease inhibition. O75604. USP2 core, Ub-CHOP2 coupled fluorogenic reporter, 485/531. Potency, µM (highest dose often 38.3 µM), for inactives: at the top dose activity change, negative = inhibition, most hits filed as inhibitors. 330,000 compounds, 0.01% hits;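 further: potency means the concentration at half of the fitted maximal effect; plate controls were DMSO wells for no effect and full inhibition by NEM control for full effect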
#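 Cell-free coupled assay: 10nM USP2 core preincubated 30min RT with compound in Tris-HCl pH 8.0/CaCl2/CHAPS buffer, then 25nM Ub-CHOP2 and 25nM reporter substrate; fluorescence (Ex 485/Em 531) read after 60min RT, normalized to NEM inhibition, concentration-response curves fitted.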
# PI4K2A block – PI4K2A (human) kinase inhibition | purified PI4K2A, ADP-Glo luminescence, 1 h; hits give low values | AID 1346378 | activity change, negative = inhibition, % at 76.9 µM | 420,000 compounds, 0.13% hits | Q9BTU6; in the data active means activity change below about -50%; inconclusive means mostly about -30% to -49%;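 further: -100% = wells without enzyme as full effect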
#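 Compounds are screened against recombinant PI4K2A using PI as substrate and ATP, the latter dispensed at 300 microM. Reactions run one hour at ambient temperature before ADP-Glo detection; full inhibition defined by wells lacking enzyme.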
# Eya2 phos inh – inhibitors of human Eya2 phosphatase activity; recombinant Eya2, OMFP fluorescence dephosphorylation (OMFP is methylfluorescein phosphate); Potency, µM (doses to about 76.9 µM), for the others: top-dose activity, negative = inhibition, hits mostly inhibitors; 330,000 compounds, 0.006% hits; O00167; AID 488837; further: potency means the concentration at half of the fitted maximal effect
#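 Eya2 (0.2 uM) preincubated 10 min at ambient with compound, then OMFP substrate added at 50 uM; 10 min reaction in 50 mM HEPES pH 7.5, 50 mM NaCl, 5 uM MgCl2, 0.05% BSA, 1 mM DTT. Fluorescence read at Ex 485/Em 525 nm.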
# * hit, by the source's call; i = inactive; ? = inconclusive; nt = not tested or not shown; ! = a repeat was not active. Unless noted, the call rests on the fitted dose curve; in most records, active means well fitted curve in the direction sought with a large enough effect; inconclusive means small, poorly fitted or top-dose-only effect, or another doubt; inactive means no such curve, though single readings can be large; an effect the other way counts as inactive or inconclusive. Unless noted, on the % scale 0 is the no-effect control and ±100 the full control effect.
SMILES,GALK inh,Coupling enz,USP1 inh,USP2a block,PI4K2A block,Eya2 phos inh
Cc1ccc(NC(=O)COc2ccc(-c3nn(C)c(=O)c4ccccc34)cc2)c(C)c1,nt,nt,?,nt,4,nt
CCOC(=O)Nc1ccc(NCc2ccc(F)cc2)nc1N,nt,nt,22µM*,?,?,50µM*!
CCn1nc(/C=C/c2ccccc2)nc2c(=O)n(C)c(=O)nc1-2,5%,1,1.1µM*,-1%,-69*,-1%
CC[C@H](O)C(C[C@H](C)N(C)C)(c1ccccc1)c1ccccc1,nt,nt,nt,nt,i,nt
CC(C)(N)Cc1ccccc1Cl,nt,nt,nt,nt,1,nt
COc1ccc(N2C(=O)NC(=O)/C(=C/c3ccc([N+](=O)[O-])s3)C2=O)cc1,8%,-4,22µM*,-2%,?,-3%
CCOC(=O)c1cc(CC)sc1/N=C/C1C(=O)NC(=S)NC1=O,9%,-39*,?,-1%,-10,2%
COc1ccc(NC(=O)CSc2oc(-c3cccs3)nc2S(=O)(=O)c2ccccc2)c(OC)c1,nt,nt,?,nt,2,nt
c1ccc(C[n+]2ccccc2)cc1,nt,nt,5%,0%,-2,7%
NCCc1cc(O)c(O)cc1O,nt,-57*,?,nt,?,nt
CC(C)OCCCNC(=O)c1c(N)n(CC2CCCO2)c2nc3ccccc3nc12 (centres undefined),0%,-47*,28µM*,-1%,?,-24%
COc1ccc(/C=C2/C(=O)N(Cc3ccco3)C(=O)N(C(C)C)C2=O)cc1,-2%,3,?,0%,-21,11%
C[C@]12CCC(=O)C=C1CC[C@@H]1[C@H]3CC[C@](C)(O)[C@@]3(C)CC[C@@H]12,nt,nt,nt,nt,i,nt
CC(=O)[O][Hg][c]1ccccc1,nt,-48*,nt,nt,-8,nt
CCOC(=O)c1ccc(N2C(=O)c3n[nH]c(-c4cccs4)c3C2c2ccc(C(C)(C)C)cc2)cc1 (centres undefined),nt,nt,?,nt,0,nt
COC(=O)c1nc(-c2ccc3c(n2)C(=O)C(N)=C(OC)C3=O)c(N)c(-c2ccc(OC)c(OC)c2O)c1C,?,-37*,7.1µM*,-2%,-19,?
CCOC(=O)c1c(/N=C/c2c(O)n(-c3cccc(C)c3)c(=O)[nH]c2=O)sc2c1CCCC2,nt,2,-9%,1%,-4,-10%
Cc1ccccc1C1CC(=O)Nc2ccc3ccccc3c21 (centres undefined),nt,nt,?,nt,1,nt
Nc1cc2nc3ccccc3nc2cc1N,9%,-34*,-19%,?,-12,-3%
Fc1cc(Br)ccc1CBr,nt,nt,nt,nt,-7,nt
Cn1nc(-c2ccc(C(=O)Nc3ccc(OC(F)(F)F)cc3)cc2)c2ccccc2c1=O,nt,nt,?,nt,1,nt
CCCCNC(=O)c1c(N)n(Cc2ccc3c(c2)OCO3)c2nc3ccccc3nc12,-1%,-13,28µM*,1%,-7,-17%
O=C(Cn1c(=O)nc(-c2ccccc2)c2cc(Cl)ccc21)NCc1ccccc1,nt,nt,?,nt,-3,nt
Nc1c(C(=O)NCCCc2ccccc2)c2nc3ccccc3nc2n1Cc1cccs1,-1%,-51*,?,0%,-6,-6%
CN1C[C@@H](C(=O)N[C@@]2(C)O[C@]3(O)C4CCCN4C(=O)[C@@H](Cc4ccccc4)N3C2=O)C=C2c3cccc4[nH]cc(c34)C[C@@H]21 (some centres undefined),nt,-32*,nt,nt,nt,nt
SMILES,GALK inh,Coupling enz,USP1 inh,USP2a block,PI4K2A block,Eya2 phos inh
CC(Cc1ccccc1)N(C)Cc1ccco1 (centres undefined),nt,nt,nt,nt,-1,nt
COc1ccc(N2C(=O)NC(=O)/C(=C\c3ccc([N+](=O)[O-])s3)C2=O)cc1,3%,-12,16µM*,0%,0,16%
CNc1ccc2oc(C[C@@H]3OC4(CC[C@@H]3C)O[C@H](C(C)C(=O)c3ccc[nH]3)[C@H](C)C[C@H]4C)nc2c1C(=O)O (some centres undefined),nt,-7,nt,nt,nt,nt
CC(C)C[C@H]1C(=O)N2CCCC2[C@]2(O)O[C@](NC(=O)[C@@H]3C=C4c5cccc6[nH]cc(c56)CC4N(C)C3)(C(C)C)C(=O)N12 (some centres undefined),0%,-38*,13µM*,?,-10,3%
CCOC(C(=O)OCCN(C)C)(c1ccccc1)c1ccccc1,nt,nt,nt,nt,4,nt
CCCNC(=O)c1c(N)n(CC2CCCO2)c2nc3ccccc3nc12 (centres undefined),1%,-51*,?,-17%,-9,-7%
CCCCCn1c(N)c(C(=O)NCCN2CCOCC2)c2nc3ccccc3nc21,-1%,-8,-25%,-15%,0,-14%
Nc1c(C(=O)NCc2ccco2)c2nc3ccccc3nc2n1Cc1ccc(F)cc1,-1%,-40*,-7%,-1%,?,-3%
ClCCN(CCCl)c1ccc(C=Cc2ccncn2)cc1,nt,nt,25µM*,nt,0,nt
CCCCCn1c(N)c(C(=O)NCc2cccs2)c2nc3ccccc3nc21,-1%,-17,?,2%,0,-12%
CC(Cc1ccccc1)NCCCCl (centres undefined),nt,nt,nt,nt,2,nt
CO/C=C(/C(=O)OC)c1ccccc1Oc1cc(Oc2ccccc2C#N)ncn1,nt,nt,nt,nt,i,nt
CCO/N=C(\CC)C1=C(O)CC(c2c(C)cc(C)cc2C)CC1=O (centres undefined),nt,nt,nt,nt,i,nt
CC[C@@]1(O)C(=O)OCc2c1cc1n(c2=O)Cc2cc3c(O)cccc3nc2-1,nt,-2,nt,nt,nt,nt
COc1nn(CSP(=S)(OC)OC)c(=O)s1,nt,nt,nt,nt,i,nt
CCOC(=O)c1cc(CC)sc1/N=C/c1c(O)[nH]c(=S)[nH]c1=O,0%,-88*,?,5%,-3,5%
CC(C)N1C(=O)/C(=C/C=C/c2ccco2)C(=O)N(Cc2ccco2)C1=O,0%,-4,-4%,?,-59*,9%
CCOc1ccc(-n2c(/C=C/c3ccccc3)nc3ccccc3c2=O)cc1,nt,nt,-31%,nt,-5,nt
C=CCC1=C(C)C(OC(=O)C2C(C=C(C)C)C2(C)C)CC1=O (centres undefined),nt,nt,nt,nt,i,nt
COc1cc2c(cc1OC)-c1c(OC)c(OC)cc3c1C(C2)N(C)CC3 (centres undefined),-1%,-42*,?,-1%,-9,-14%
COCCCn1c(N)c(C(=O)NCCC(C)C)c2nc3ccccc3nc21,0%,-46*,22µM*,-6%,?,-12%
CCN1/C(=C\C=C\C2=[N+](CC)c3ccccc3C2(C)C)C(C)(C)c2ccccc21,7%,4,14µM*,?,?,67%
CC(C(O)c1ccccc1)N(C)C/C=C/c1ccccc1 (centres undefined),nt,nt,nt,nt,3,nt
CCOCCCn1c(N)c(C(=O)Nc2sc3c(c2C(=O)OC)CCCC3)c2nc3ccccc3nc21,-2%,-45*,-22%,8%,1,-11%
c1cc[n+]2c(c1)-c1cccc[n+]1CC2,nt,-35*,nt,nt,nt,nt
